Data reported in the supplement of paper PMC13380429.

Test system: Vero E6 infected with SARS-CoV-2
Assay: morphology score (similarity to uninfected cells); higher = more like uninfected cells
Conditions: 24 h

Row | Structure (SMILES) | morphology score
1 | O[C@@H]1CCCC[C@H]1N1CCC(c2ccccc2)CC1 (racemic) [vesamicol] (10 µM) | 0.23
2 | COc1cc(/C=C/C(=O)CC(=O)/C=C/c2ccc(O)c(OC)c2)ccc1O [curcumin] (10 µM) | 0.548
3 | O=C(O)c1ccc(-c2ccc3cc(O)c(C45CC6CC(CC(C6)C4)C5)cc3c2)cc1 (10 µM) | -0.0522
4 | C[N+](C)(C)CCCCCNCC12CC3CC(CC(C3)C1)C2 (10 µM) | -0.0308
5 | NC(=O)OCCCc1ccccc1 [phenprobamate] (10 µM) | 0.0438
6 | CC(C)Oc1ccc(Cc2ccc(NC3=NCCN3)cc2)cc1 (10 µM) | 0.0823
7 | Cc1cccc(/C=N/Nc2cc(N3CCOCC3)n3nc(-c4ccncc4)cc3n2)c1 (10 µM) | 0.261
8 | CCNC(=O)[C@H]1O[C@@H](n2cnc3c(N)ncnc32)[C@H](O)[C@@H]1O (10 µM) | 0.184
9 | CC[N+](C)(CC)CCOC(=O)C(O)(c1ccccc1)C1CCCCC1 (centres undefined) [oxyphenonium] (10 µM) | 0.00163
10 | Cc1cccc(C)c1OCC(=O)N[C@@H](Cc1ccccc1)[C@@H](O)C[C@H](Cc1ccccc1)NC(=O)[C@H](C(C)C)N1CCCNC1=O [Lopinavir] (10 µM) | 0.184
11 | NC(=O)c1cn(Cc2c(F)cccc2F)nn1 [rufinamide] (10 µM) | 0.218
12 | O=C(NO)c1ccc(O)c(O)c1 [didox] (10 µM) | 0.0981
13 | C1COC(NC(C2CC2)C2CC2)=N1 [rilmenidine] (10 µM) | -0.0313
14 | CCn1cc(-c2ccnc3[nH]c(-c4cccc(CN(C)C)c4)cc23)c(-c2ccc(NC(=O)N(C)C)cc2)n1 (0.833333 µM) | -0.185
